# Experimental data published in PubChem BioAssay (NCI).
# The panel holds about 83,000 compounds, 20% with a hit somewhere; the sample as a whole holds those more often.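 Testing used 96-well plates and a 48-hour single-concentration exposure. Example: -40 means 40% of the starting cells died.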 Unmarked numbers belong to inactive results. Calls of active or inactive are those of the source. How the source made its calls: active means growth percent below 10; inactive means the rest.
# Experiments:
# Test in all cases: NCI-60 one-dose screen, 48 h (100 = growth as untreated, 0 = no growth, -100 = all killed)
# Settings in all cases: 10 µM unless noted
# NCI-H23 lung = tested on: NCI-H23 lung
# NCI-H226 lung = tested on: NCI-H226 lung
# NCI-H322M lung = tested on: NCI-H322M lung
# HOP-62 NSCLC = tested on: HOP-62 NSCLC
# NCI-H460 lung = tested on: NCI-H460 lung
# HOP-92 NSCLC = tested on: HOP-92 NSCLC
# NCI-H522 lung = tested on: NCI-H522 lung
# A549/ATCC NSCLC = tested on: A549/ATCC NSCLC
# 786-0 renal = tested on: 786-0 renal
# COLO 205 colon = tested on: COLO 205 colon
SMILES,growth (NCI-H23 lung),growth (NCI-H226 lung),growth (NCI-H322M lung),growth (HOP-62 NSCLC),growth (NCI-H460 lung),growth (HOP-92 NSCLC),growth (NCI-H522 lung),growth (A549/ATCC NSCLC),growth (786-0 renal),growth (COLO 205 colon)
CC(=O)CC(C)(C)c1ccc(Cl)cc1,95.5%,99%,107%,93.3%,108%,80%,95.5%,103%,97.8%,116%
Cc1csc2ccc(Cl)cc12,97.8%,104%,101%,96.6%,106%,104%,89%,109%,105%,105%
CC[C@]12C=CCN3CC[C@@]4(c5ccc(OC)cc5N(C)[C@H]4[C@@](O)(C(=O)OC)[C@@H]1OC(=O)CCC(=O)N[C@@H](Cc1c[nH]c4ccccc14)C(=O)OC)[C@@H]32,101%,104%,98.5%,90.1%,96.6%,66.8%,78.6%,86.8%,91.5%,98.8%
COc1cc(C#N)cc(OC)c1OCCN(CCOc1c(OC)cc(C#N)cc1OC)S(=O)(=O)c1ccc(C)cc1,96%,104%,91.6%,100%,112%,88.5%,95.1%,100%,92.7%,113%
C=C1CCC2C3(C)COC(c4ccccc4Br)OC3CCC2(C)C1C/C=C1/C(=O)OCC1OC(C)=O (stereo not given),-47.7% (active),-58.3% (active),21.7%,11.5%,1.8% (active),1.59% (active),-52.7% (active),22.7%,-72.8% (active),-76.7% (active)
NC(=S)N/N=C/c1ccc(OCc2ccccc2)cc1,84%,61.1%,79.9%,93.8%,86.7%,48.5%,-24.1% (active),68.4%,41.7%,56.9%
COc1c(Cl)cc(Cl)cc1Cl,108%,110%,129%,97.5%,97.8%,116%,103%,116%,112%,116%
O=C1CCc2c(sc3[nH]c(=S)n(Cc4ccccc4)c(=O)c23)C1,0.541% (active),51.2%,30.1%,10.2%,3.94% (active),-19.5% (active),2.03% (active),13.9%,30.9%,32.3%
Nc1c(C(=O)Nc2cccc3c2OCCO3)sc2nc3c(cc12)C(=O)CCC3,46.4%,27.9%,45.3%,46%,8.5% (active),107%,2.24% (active),37.7%,44.5%,-3.5% (active)
CC(C)(C)n1cc(-c2ccnc(NCCCNS(=O)(=O)c3cccc4ccccc34)c2)c(-c2cccc(O)c2)n1,42.1%,41%,43.4%,47.7%,2.1% (active),37.7%,15.8%,29.2%,-0.248% (active),-79.1% (active)
C#Cc1nc(Nc2cc(C)[nH]n2)c2ccccc2n1,-19.4% (active),-63.3% (active),-18.2% (active),-61.2% (active),-36.7% (active),-46.3% (active),-72.7% (active),-35.7% (active),-60.7% (active),-56.6% (active)
c1c2c(cc3c1OCO3)Cc1cc3c(cc1Cc1cc4c(cc1C2)OCO4)OCO3,109%,105%,109%,109%,104%,96.7%,94.2%,91.6%,110%,114%
